Results reported in PubChem BioAssay (EPA / NIEHS).
“And” between values parts separate entries of the source, which are not always exact repeats. Identical values can stand only once. More than one record can exist for a structure, and the calls need not agree. The source made the active and inactive calls. Rule for the calls: active = hit-call score of the fitted dose curve at least 0.9, where 1 is the maximum; inactive = score below 0.9.

Experiments:
[1] = target: Hepatocyte nuclear factor 3-beta (Homo sapiens) (UniProt Q9Y261); experiment: ATG_FoxA2_CIS: Attagene CIS-FACTORIAL HepG2 Assay for human Forkhead box A2 (FOXA2) (AID 2282942); conditions: HepG2 cis-reporter transcription factor activity, 24 h; actives raise or lower the signal
Sequence of Hepatocyte nuclear factor 3-beta (Homo sapiens) (Q9Y261 whole entry, looked up): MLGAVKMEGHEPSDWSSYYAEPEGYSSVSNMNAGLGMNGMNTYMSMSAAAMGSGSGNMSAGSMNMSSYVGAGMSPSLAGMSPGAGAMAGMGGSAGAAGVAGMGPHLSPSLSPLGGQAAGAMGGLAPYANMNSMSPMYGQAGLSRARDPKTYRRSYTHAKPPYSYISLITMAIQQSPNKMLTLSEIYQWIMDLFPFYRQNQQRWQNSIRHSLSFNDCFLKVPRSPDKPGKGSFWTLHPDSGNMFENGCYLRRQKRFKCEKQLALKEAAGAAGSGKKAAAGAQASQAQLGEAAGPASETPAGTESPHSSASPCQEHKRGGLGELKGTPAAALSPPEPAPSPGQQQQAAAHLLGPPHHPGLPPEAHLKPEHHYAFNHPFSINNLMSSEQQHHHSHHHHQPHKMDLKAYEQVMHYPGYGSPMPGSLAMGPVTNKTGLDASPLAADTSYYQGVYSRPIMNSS
How it was run: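 Endogenous transcription factor activity was read in HepG2 cells carrying transiently transfected cis-promoter reporter units. After 24 h dosing, reporter mRNA was quantified by RT-PCR and capillary electrophoresis, and values fitted bidirectionally versus DMSO.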

[2] = ATG_GATA_CIS: Attagene CIS-FACTORIAL HepG2 Assay for human GATA Binding Protein (AID 2282944); conditions: HepG2 GATA cis-element reporter, Attagene multiplex mRNA; actives raise or lower the signal
How it was run: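 Reporter transcripts from a GATA cis-regulated unit, among multiplexed reporters in transfected HepG2 cells, were measured by RT-PCR with capillary electrophoresis after 24 h dosing. Induction or loss scored relative to DMSO.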

[3] = ATG_GLI_CIS: Attagene CIS-FACTORIAL HepG2 Assay for human Zinc Finger Protein GLI1 (AID 2282945); conditions: HepG2, Attagene cis-factorial reporter mRNA, GLI element; actives raise or lower the signal
How it was run: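 Transiently transfected HepG2 cells report endogenous transcription factor activity via cis-element-driven reporter units. After 24 h compound exposure, reporter mRNA was measured by RT-PCR with capillary electrophoresis; bidirectional fitting against DMSO baseline.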

[4] = ATG_ISRE_CIS: Attagene CIS-FACTORIAL HepG2 Assay for human Interferon Regulatory Factor 1 (IRF1) binding to an Interferon-Stimulated Response Element (ISRE) (AID 2282948); conditions: HepG2 ISRE cis-reporter (Attagene), mRNA transcription readout; actives raise or lower the signal
How it was run: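 Uses HepG2 liver cells transfected with cis-regulated reporters and measures mRNA 24 h post-dosing through RT-PCR, primer-extension labelling and capillary electrophoresis, with DMSO as negative control.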

[5] = ATG_M_32_CIS: Attagene CIS-FACTORIAL HepG2 Assay for M32 Transcription Factor (Internal Marker) (AID 2282949); conditions: HepG2 Attagene cis-factorial M32 reporter, mRNA; actives raise or lower the signal;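 note: background control marker of the multiplexed CIS panel rather than a real target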
How it was run: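 HepG2 transfectants (cis-regulated reporter transcription units) dosed 24 h. Reporter mRNA by RT-PCR plus CE, analysed as gain or loss relative to DMSO.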

[6] = target: Hypoxia-inducible factor 1-alpha (Homo sapiens) (UniProt Q16665); experiment: ATG_HIF1a_CIS: Attagene CIS-FACTORIAL HepG2 Assay for human Hypoxia Inducible Factor 1 (HIF1A) (AID 2282951); conditions: HepG2 Attagene cis-factorial HIF1a reporter transcription; actives raise or lower the signal
Sequence of Hypoxia-inducible factor 1-alpha (Homo sapiens) (Q16665 whole entry, looked up): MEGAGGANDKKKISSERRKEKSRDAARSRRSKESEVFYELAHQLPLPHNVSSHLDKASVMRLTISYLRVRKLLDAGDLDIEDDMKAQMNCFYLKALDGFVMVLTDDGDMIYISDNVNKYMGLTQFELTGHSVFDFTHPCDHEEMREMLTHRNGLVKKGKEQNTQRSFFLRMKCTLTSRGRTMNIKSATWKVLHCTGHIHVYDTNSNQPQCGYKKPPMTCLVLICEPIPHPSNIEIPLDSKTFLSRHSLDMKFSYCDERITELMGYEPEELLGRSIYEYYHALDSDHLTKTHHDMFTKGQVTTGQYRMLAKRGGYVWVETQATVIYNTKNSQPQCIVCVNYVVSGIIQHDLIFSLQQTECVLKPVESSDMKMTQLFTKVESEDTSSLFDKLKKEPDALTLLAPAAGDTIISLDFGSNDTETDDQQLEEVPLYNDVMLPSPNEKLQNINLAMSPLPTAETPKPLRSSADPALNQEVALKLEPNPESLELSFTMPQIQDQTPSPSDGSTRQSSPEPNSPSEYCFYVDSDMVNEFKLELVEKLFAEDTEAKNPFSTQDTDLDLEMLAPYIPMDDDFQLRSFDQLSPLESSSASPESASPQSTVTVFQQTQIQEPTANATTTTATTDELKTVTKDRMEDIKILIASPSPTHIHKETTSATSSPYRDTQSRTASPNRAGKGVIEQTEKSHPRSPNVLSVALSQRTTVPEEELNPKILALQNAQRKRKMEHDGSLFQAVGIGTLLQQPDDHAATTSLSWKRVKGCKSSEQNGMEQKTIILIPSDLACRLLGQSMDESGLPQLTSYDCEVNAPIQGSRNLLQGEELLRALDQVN
How it was run: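 Measures endogenous transcription-factor activity through cis-regulated reporter mRNA in HepG2. Cells dosed 24 h; transcripts quantified by RT-PCR with 6-FAM-labelled products separated by capillary electrophoresis; DMSO serves as negative control.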

[7] = target: Hepatocyte nuclear factor 6 (Homo sapiens) (UniProt Q9UBC0); experiment: ATG_HNF6_CIS: Attagene CIS-FACTORIAL HepG2 Assay for human Hepatocyte Nuclear Factor 6 (HNF6) (AID 2282952); conditions: HepG2 Attagene cis-factorial HNF6 reporter transcription; actives raise or lower the signal
Sequence of Hepatocyte nuclear factor 6 (Homo sapiens) (Q9UBC0 whole entry, looked up, the tested form may be a part): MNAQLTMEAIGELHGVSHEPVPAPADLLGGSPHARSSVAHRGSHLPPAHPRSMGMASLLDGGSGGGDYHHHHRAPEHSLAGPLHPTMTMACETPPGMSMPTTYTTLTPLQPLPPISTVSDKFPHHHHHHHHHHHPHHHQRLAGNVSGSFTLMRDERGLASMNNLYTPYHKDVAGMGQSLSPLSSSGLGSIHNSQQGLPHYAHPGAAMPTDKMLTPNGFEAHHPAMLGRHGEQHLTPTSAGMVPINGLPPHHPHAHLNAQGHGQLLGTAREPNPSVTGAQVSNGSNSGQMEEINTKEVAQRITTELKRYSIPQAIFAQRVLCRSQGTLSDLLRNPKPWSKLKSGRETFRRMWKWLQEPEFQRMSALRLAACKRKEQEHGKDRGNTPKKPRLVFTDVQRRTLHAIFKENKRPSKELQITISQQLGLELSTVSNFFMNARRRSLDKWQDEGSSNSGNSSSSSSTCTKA
How it was run: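 First, HepG2 cells were transfected with the multiplexed cis reporter library and dosed with chemical for 24 h. Next, RNA was reverse-transcribed, PCR-amplified and fluorescently labelled. Finally, HpaI-digested fragments were read by capillary electrophoresis.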

[8] = target: Heat shock factor protein 1 (Homo sapiens) (UniProt Q00613); experiment: ATG_HSE_CIS: Attagene CIS-FACTORIAL HepG2 Assay for human Heat Shock Transcription Factor 1 (HSE) (AID 2282953); conditions: HepG2 HSE cis-reporter, Attagene RNA transcription; actives raise or lower the signal
Sequence of Heat shock factor protein 1 (Homo sapiens) (Q00613 whole entry, looked up): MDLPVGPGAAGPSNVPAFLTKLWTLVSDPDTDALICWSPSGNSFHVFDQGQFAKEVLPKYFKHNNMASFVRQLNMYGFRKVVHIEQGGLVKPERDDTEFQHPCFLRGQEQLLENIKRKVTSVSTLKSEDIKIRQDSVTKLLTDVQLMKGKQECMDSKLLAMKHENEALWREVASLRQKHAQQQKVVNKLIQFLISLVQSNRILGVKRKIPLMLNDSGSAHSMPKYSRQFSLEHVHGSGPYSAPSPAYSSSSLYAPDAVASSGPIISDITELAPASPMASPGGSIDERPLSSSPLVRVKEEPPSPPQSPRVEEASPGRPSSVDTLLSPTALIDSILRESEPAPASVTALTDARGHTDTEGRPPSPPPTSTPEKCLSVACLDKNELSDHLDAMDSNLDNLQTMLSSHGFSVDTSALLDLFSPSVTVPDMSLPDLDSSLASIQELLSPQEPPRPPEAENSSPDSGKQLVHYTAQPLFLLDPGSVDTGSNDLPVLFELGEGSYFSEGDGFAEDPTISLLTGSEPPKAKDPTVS
How it was run: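 Endogenous transcription factor activity in transiently transfected HepG2, read as reporter mRNA by RT-PCR with fluorescent capillary electrophoresis after 24 h. Gain or loss of signal fitted versus DMSO baseline.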

[9] = ATG_MRE_CIS: Attagene CIS-FACTORIAL HepG2 Assay for human Metal Responsive Element (MRE) (AID 2282954); conditions: HepG2 MRE cis-reporter transcription, Attagene multiplex; actives raise or lower the signal
How it was run: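 Measured here is mRNA induction from an MRE cis-element reporter in HepG2 after 24 h, quantified by fluorescence of labelled RT-PCR products on capillary electrophoresis; gain- and loss-of-signal fits use DMSO as baseline.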

[10] = ATG_PBREM_CIS: Attagene CIS-FACTORIAL HepG2 Assay for human Phenobarbital-responsive Enhancer Module (PBREM) (AID 2282955); conditions: HepG2 PBREM cis-reporter, Attagene multiplexed transcription; actives raise or lower the signal
How it was run: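 Fluorescence of labelled reporter cDNA fragments, resolved by capillary electrophoresis, gives mRNA induction in transfected HepG2 cells treated for 24 h; DMSO serves as negative control and baseline.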

[11] = target: Paired box protein Pax-6 (Homo sapiens) (UniProt P26367); experiment: ATG_Pax6_CIS: Attagene CIS-FACTORIAL HepG2 Assay for human Paired Box 6 (PAX6) (AID 2282956); conditions: HepG2 CIS-FACTORIAL PAX6 reporter transcription, RNA readout; actives raise or lower the signal
Sequence of Paired box protein Pax-6 (Homo sapiens) (P26367 whole entry, looked up): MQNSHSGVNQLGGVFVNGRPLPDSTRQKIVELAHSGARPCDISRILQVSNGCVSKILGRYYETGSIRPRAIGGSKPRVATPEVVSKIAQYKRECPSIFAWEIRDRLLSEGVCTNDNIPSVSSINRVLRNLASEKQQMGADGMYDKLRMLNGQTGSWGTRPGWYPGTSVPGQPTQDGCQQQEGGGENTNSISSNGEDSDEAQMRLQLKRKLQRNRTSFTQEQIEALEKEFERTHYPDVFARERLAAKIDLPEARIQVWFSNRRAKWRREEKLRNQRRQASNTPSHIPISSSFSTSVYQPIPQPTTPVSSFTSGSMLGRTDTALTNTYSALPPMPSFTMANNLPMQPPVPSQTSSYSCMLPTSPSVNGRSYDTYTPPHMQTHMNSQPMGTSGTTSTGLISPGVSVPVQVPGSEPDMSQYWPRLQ
How it was run: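 DMSO-referenced bidirectional fits of reporter mRNA fluorescence; HepG2 with transient cis-promoter MRTUs, 24 h post-dose, RT-PCR plus capillary electrophoresis detection.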

[12] = ATG_PPRE_CIS: Attagene CIS-FACTORIAL HepG2 Assay for human Peroxisome Proliferator-activated Response Element (PPRE) (AID 2282958); conditions: HepG2 PPRE cis-element reporter, Attagene transcription factor profiling; actives raise or lower the signal
How it was run: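 Cells are first transfected transiently with the multiplexed reporter library, then dosed for 24 h. Total RNA is reverse-transcribed, amplified, fluorescently end-labeled and HpaI-cut before capillary electrophoresis; activity is fitted bidirectionally against DMSO controls.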

[13] = ATG_RORE_CIS: Attagene CIS-FACTORIAL HepG2 Assay for human RAR-related Orphan Receptor Element (RORE) (AID 2282959); conditions: HepG2 Attagene cis-factorial RORE reporter, mRNA; actives raise or lower the signal
How it was run: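 Cells were HepG2 carrying transfected cis-regulated reporter constructs, dosed for 24 hours. Total RNA was reverse-transcribed and reporter cDNA amplified, fluorescently labeled and sized by capillary electrophoresis. Activity was fitted bidirectionally relative to DMSO.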

[14] = ATG_Sox_CIS: Attagene CIS-FACTORIAL HepG2 Assay for human SRY-box transcription factor (SOX) (AID 2282960); conditions: HepG2 Attagene cis-factorial SOX reporter, mRNA; actives raise or lower the signal
How it was run: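 Transient MRTU transfection of HepG2; 24 h compound incubation; TriZol RNA, oligo(dT) RT, PCR, 6-FAM primer extension, HpaI cut, CE. Bidirectional fit, DMSO = baseline.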

[15] = ATG_FoxO_CIS: Attagene CIS-FACTORIAL HepG2 Assay for human Forkhead box O (FoxO) (AID 2282943); conditions: HepG2 Attagene cis-reporter, FoxO element, mRNA; actives raise or lower the signal
How it was run: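 Read-out: fluorescence of 6-FAM-labelled reporter cDNA fragments resolved by capillary electrophoresis. Transiently transfected HepG2 cells were dosed for 24 h; activity fitted in both directions relative to DMSO controls.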

[16] = target: Bile acid receptor (Homo sapiens) (UniProt Q96RI1); experiment: ATG_IR1_CIS: Attagene CIS-FACTORIAL HepG2 Assay for human Nuclear Receptor Subfamily 1 Group H Member 4 (NR1H4), IR1 submotif (AID 2282946); conditions: IR1 reporter transcription, actives raise or lower the signal
Sequence of Bile acid receptor (Homo sapiens) (Q96RI1 whole entry, looked up): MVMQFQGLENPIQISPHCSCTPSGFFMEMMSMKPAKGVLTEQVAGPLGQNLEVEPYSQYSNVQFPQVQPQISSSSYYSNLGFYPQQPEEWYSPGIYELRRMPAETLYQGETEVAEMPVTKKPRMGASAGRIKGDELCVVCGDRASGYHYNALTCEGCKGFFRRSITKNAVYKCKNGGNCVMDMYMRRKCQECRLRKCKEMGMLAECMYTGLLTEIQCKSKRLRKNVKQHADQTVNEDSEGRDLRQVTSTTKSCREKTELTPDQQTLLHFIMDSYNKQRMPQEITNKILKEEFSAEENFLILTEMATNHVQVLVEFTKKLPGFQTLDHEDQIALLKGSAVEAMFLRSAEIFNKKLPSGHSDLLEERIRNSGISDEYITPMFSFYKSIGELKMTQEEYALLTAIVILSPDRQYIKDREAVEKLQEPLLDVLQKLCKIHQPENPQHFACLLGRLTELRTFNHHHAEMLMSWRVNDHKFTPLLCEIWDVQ
How it was run: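 Fluorescence of capillary-separated, HpaI-digested RT-PCR reporter products gave IR1-element mRNA induction in HepG2 cells 24 h after dosing. Endogenous transcription factors drove the cis-regulated reporters; activity was fitted bidirectionally against DMSO.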

[17] = ATG_GRE_CIS: Attagene CIS-FACTORIAL HepG2 Assay for human Glucocorticoid Response Elements (GRE) (AID 2282947); conditions: HepG2 GRE cis-reporter, Attagene multiplex mRNA; actives raise or lower the signal
How it was run: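 Fluorescence intensity of reporter-specific cDNA fragments, separated by capillary electrophoresis, provides the signal. Constructs carry cis-regulating promoters in transiently transfected HepG2 liver cells; 24 h incubation; fitting is bidirectional against DMSO.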

[18] = ATG_PXRE_CIS: Attagene CIS-FACTORIAL HepG2 Assay for human Pregnane X Receptor Element (PXRE) (AID 2282957); conditions: HepG2 Attagene CIS-FACTORIAL PXRE reporter, mRNA; actives raise or lower the signal
How it was run: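 After a 24 h chemical incubation, total RNA from transfected HepG2 cells was reverse-transcribed and reporter cDNA amplified, FAM-labeled, HpaI-digested and sized by capillary electrophoresis. DMSO served as baseline for bidirectional curve fitting.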

[19] = ATG_M_06_CIS: Attagene CIS-FACTORIAL HepG2 Assay for M06 Transcription Factor (Internal Marker) (AID 2282950); conditions: HepG2 Attagene CIS-FACTORIAL M06 internal marker reporter; actives raise or lower the signal
How it was run: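 Serves as a background control readout. Transfected HepG2 exposed to compounds for 24 h, then reporter transcripts quantified by fluorescent RT-PCR and capillary electrophoresis. Both directions fitted against DMSO baseline.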

Measured: AC50

COc1cc(-c2ccc(N)c(OC)c2)ccc1N
inactive: [1] | [2] | [3] | [4] | [5] | [6] | [7] | [8] | [10] | [11] | [14]
active: [4] 53.6 µM | [9] 49.7 µM and 57.9 µM | [10] 29.2 µM | [11] 19.9 µM | [12] 43.9 µM and 11.8 µM | [13] 15.7 µM and 33.6 µM

O=C1CCCN1
not listed: [3] | [19]
inactive: all other assays above

Nc1cccc2ccccc12
active: [6] 165 µM
not listed: [3] | [16] | [17] | [18] | [19]
inactive: all other assays above

ClCc1cccnc1
active: [17] 72.5 µM | [11] 75.4 µM
not listed: [9]
inactive: all other assays above

CC(=O)C(Cl)C(=O)N(C)C (stereo unspecified)
active: [9] 100 µM
not listed: [16] | [18] | [19]
inactive: all other assays above

O=C(NCO)NCO
active: [18] 27.2 µM
not listed: [4] | [9] | [16] | [19]
inactive: all other assays above

CC(=O)OC(c1ccccc1)C(Cl)(Cl)Cl (stereo unspecified)
active: [18] 48.6 µM
not listed: [9] | [10] | [15] | [19]
inactive: all other assays above

COP(=O)(OC)OC
active: [18] 32.7 µM
not listed: [4]
inactive: all other assays above

CC(C)C1CCC(Cc2ccc(Cl)cc2)C1(O)Cn1cncn1 (stereo unspecified)
active: [18] 1.04 µM
not listed: [4] | [9] | [12]
inactive: all other assays above

CC(Br)C(=O)O (stereo unspecified)
not listed: [3] | [4] | [16] | [18]
inactive: all other assays above

CCC[CH2][Sn]([Cl])([Cl])[Cl]
not listed: [4] | [15] | [19]
inactive: all other assays above

O=C1C(Cl)=C(Cl)C(=O)c2ccccc21
active: [8] 13.6 µM
not listed: [4] | [10] | [16]
inactive: all other assays above

CC(C)CCCCCCOC(=O)c1ccccc1C(=O)OCCCCCCC(C)C
active: [18] 1.39 µM
not listed: [12] | [13]
inactive: all other assays above

COP(=O)(OC)O/C(=C\Cl)c1cc(Cl)c(Cl)cc1Cl
active: [3] 130 µM | [4] 47 µM | [6] 100 µM | [8] 153 µM | [9] 100 µM | [11] 35.2 µM | [18] 1.4 µM | [12] 154 µM | [14] 44.3 µM
inactive: [1] | [15] | [2] | [16] | [5] | [19] | [7]
